Drawing on PubChem BioAssay (NCI), this text covers growth for seven compounds.

Assay in all cases: NCI-60 one-dose screen, 48 h (100 = growth as untreated, 0 = no growth, -100 = all killed)
Common to all, as to conditions: 10 µM unless noted

The test system of assay [1] is DU-145 prostate.
Assay [2] deals with K-562 leukemia.
The subject of assay [3] is MALME-3M melanoma.
Assay [4] concerns MDA-MB-231 breast.
Assay [5] deals with RXF 393 renal.
In assay [6] the test system is SF-268 CNS.
Assay [7] concerns SF-295 CNS.
For assay [8], the system named is SF-539 CNS.
In assay [9] the test system is UACC-257 melanoma.
Assay [10] deals with M14 melanoma.
The subject of assay [11] is HCT-15 colon.
In assay [12] the test system is HT29 colon.
Assay [13] relates to SNB-75 CNS.
The test system of assay [14] is SNB-19 CNS.
The test system of assay [15] is U251 CNS.
Assay [16] has as its system PC-3 prostate.
In assay [17] the test system is SK-MEL-5 melanoma.
Assay [18] relates to LOX IMVI melanoma.
The subject of assay [19] is SK-MEL-28 melanoma.
Assay [20] concerns UACC-62 melanoma.

The structures appear in SMILES notation. The panel holds about 83,000 compounds, 20% with a hit somewhere; the sample as a whole holds those more often.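 The test compound was applied at a single concentration to cells in 96-well plates for 48 hours, and percent growth was recorded.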 A number with no mark means an inactive call. Activity calls are given as the source filed them. How the source made its calls: active means growth percent below 10; inactive means the rest.

For the compound `O=C1CC(c2ccsc2)c2snc(-c3ccc(Cl)cc3)c2N1` (stereo unspecified), the growth in assay [1] was 19.4%; in [2], 16.4%; in assay [3] it was 37.7%; in assay [4], 90%; in assay [5] it was 25.4%; in [6] it was 56.1%. Besides, the growth is 17.1% in assay [7]; 32.4% in assay [8]; 50% in assay [9]; 13.9% in [10]; 21.9% in assay [11]; 3.6% (active) in [12]. Besides, the growth was -6.98% (active) in assay [13]; 64.4% in assay [14]; 27.7% in assay [15]; 24% in [16]; 18.1% in [17]; 51.8% in assay [18]. In assay [19], the growth was 45.4%.

As to `COc1ccc(/C=C2\Oc3cc(C)c(Cl)cc3C2=O)cc1OC`, the growth in [1] was 104%; in assay [2] it was 86.6%; in assay [3], 99.7%; in assay [4], 102%; in assay [5], 111%; in assay [6] it was 102%. The growth is 95.7% in assay [7]; 92.7% in assay [8]; 101% in [9]; 96.3% in [10]; 96.5% in [11]; 109% in assay [12]. Also, the growth in [13] was 101%; in assay [14], 98.4%; in [15], 96.8%; in assay [16] it was 101%; in assay [17], 91.8%; in assay [20], 87.3%. Moreover, the results for the growth in assay [18] and in assay [19] were 92.9% and 114%, respectively.

On to `CCCCc1ccc(C(O)(CCN2CC3CCC(CC3)C2)c2ccccc2)cc1` (stereo unspecified), for which the growth is 99.8% in [1]; 75.2% in assay [2]; 95.7% in [3]; 99.1% in assay [4]; 96.2% in assay [5]; 97.1% in assay [6]. Moreover, the growth was 102% in assay [7]; 101% in assay [8]; 95.2% in assay [9]; 91.7% in assay [10]; 65.7% in assay [11]; 68.8% in assay [12]. Also, the growth in assay [13] was 116%; in assay [14], 108%; in assay [15], 83.3%; in assay [16] it was 94.3%; in assay [17] it was 101%; in assay [18] it was 103%. The growth in [19] was 102%.

As for `COc1ccc(-c2nc3sc(C)cn3c2/C=C/C(=O)c2cc(OC)c(OC)c(OC)c2)cc1`, the growth in assay [1] is 82.2%; in assay [2] it was 75.6%; in [3], 39.3%; in assay [4], 39.5%; in assay [5], 84.5%; in assay [6], 73.4%. Further, the growth in assay [7] was 51.3%; in assay [8] it was 77.6%; in [9], 50.8%; in assay [10] it was 43%; in assay [11], 48.1%; in [12] it was 60.1%. Besides, the growth was 55.8% in [13]; 75.6% in assay [14]; 47.1% in [15]; 19% in [16]; 4.08% (active) in assay [17]; 36.7% in [20]. Moreover, the growth in assay [18] was 48.8%; in [19], 41.4%.

With `CCCCCCCC/C=C\CCCCCCCCOc1cccc(CC(=O)NCC[N+](C)(C)C)c1`, the growth in [1] is 94.4%; in assay [2], 85.5%; in [3], 90.1%; in assay [4], 87.3%; in assay [5] it was 13.8%; in [6], 71.5%. Besides, the growth in assay [7] was 87.1%; in [8], 92.2%; in assay [9] it was 103%; in assay [10], 75.3%; in assay [11] it was 91.7%; in assay [12], 48.3%. Besides, the growth in assay [13] was 59.1%; in [14], 60.1%; in assay [15], 46.2%; in [16], 36.4%; in [17], 90.8%; in [20], 80.8%. Also, the growth in assay [19] was 99.6%.

On to `Nc1nc2c(s1)CCc1c-2c(Br)n(Cc2ccccc2)c1Br`, for which the growth in assay [1] is 109%; in [2], 15.4%; in [3], 37.8%; in assay [4], 80.9%; in assay [5], 17.9%; in assay [6], 89.1%. Further, the growth was 120% in [7]; 93.4% in [8]; 96.9% in assay [9]; 91.8% in assay [10]; 50.8% in assay [11]; 97.6% in [12]. The growth is 89.5% in assay [13]; 105% in assay [14]; 91.6% in assay [15]; 89.1% in assay [16]; 89.3% in [17]; 86.1% in assay [18]. Also, in assay [19], the growth was 100%.

On to `Fc1ccccc1Nc1ccc2nnc(-c3ccncc3)n2n1`, for which the growth in assay [1] was 110%; in assay [2], 93.4%; in assay [3], 103%; in [4], 101%; in assay [5], 113%; in [6], 101%. The growth in assay [7] is 112%; in [8] it was 106%; in assay [9], 105%; in [10], 104%; in assay [11], 95.6%; in [12], 103%. The growth in assay [13] is 101%; in assay [14], 100%; in assay [15] it was 101%; in assay [16] it was 101%; in assay [17] it was 103%; in assay [20], 107%. The figures for the growth in assay [18] and in assay [19] were 95.6% and 112%, respectively.
